Inconclusive results are not listed. Where a call stands in place of a potency, no number is given. Activity calls are given as the source filed them. Calls follow the shape of the dose curve; as a rule, active = well fitted curve in the direction sought with a large enough effect; inconclusive = small, poorly fitted or top-dose-only effect, or another doubt; inactive = no such curve, though single readings can be large; an effect the other way counts as inactive or inconclusive.
Tests used:
[1] = HEK-293 Cancer Cell Toxicity qHTS against the NCATS CANVASS Library (AID 1347355); also: nearly all actives have a fitted effect of over 65% in size; also: potency is read from the fitted curve at half-maximal effect; as to outcome: series mostly up to about 46 µM
Procedure, shortened: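 Toxicity was measured as CellTiter-Glo luminescence after 72 h exposure to an 11-point compound series. Compound was added to 1000 cells/well 4 h after seeding.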

[2] = HPAF-II 24hr Apoptosis Induction qHTS against the NCATS CANVASS Library (AID 1347356)
Procedure, shortened: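 Caspase-Glo 3/7 luminescence, read after 15 min room-temperature development, measures apoptosis in HPAF-II cells treated 24 h at 37 degrees C with an 11-point concentration series; 500 cells/well; doxorubicin control.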

[3] = HEK293 18hr Apoptosis Induction qHTS against the NCATS CANVASS Library (AID 1347357); also: potency is read from the fitted curve at half-maximal effect
Procedure, shortened: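 Caspase-Glo 3/7 luminescence (15 min, room temperature) measured apoptosis after an 18-hour, 37 degrees C exposure of HEK293 cells (500 cells/well) to compounds in 11 points.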

[4] = HPAF-II 12hr Apoptosis Induction qHTS against the NCATS CANVASS Library (AID 1347358)
Procedure, shortened: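 Caspase-3/7 activation by DEVD-substrate luminescence (Caspase-Glo 3/7, 15 min, room temperature) after a 12-hour compound exposure in 11 concentrations, of HPAF-II pancreatic cells seeded at 500/well in DMEM with 10% FBS.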

[5] = HPAF-II 18hr Apoptosis Induction qHTS against the NCATS CANVASS Library (AID 1347360)
Procedure, shortened: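 Caspase-3/7 activation was measured with luminescent Caspase-Glo 3/7 reagent (15 min, RT) in HPAF-II cancer cells (500 cells/well). Before detection, cells had been treated for 18 h at 37 C with compounds (11 points).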

[6] = HEK293 12hr Apoptosis Induction qHTS against the NCATS CANVASS Library (AID 1347361)
Procedure, shortened: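 HEK293 cells (500/well, DMEM + 10% FBS) were exposed to natural products across an 11-point series for 12 hours at 37 degrees C. Caspase-3/7 activity was then measured with DEVD luciferase luminescence after 15 min at room temperature.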

[7] = KB-3-1 Cancer Cell Toxicity qHTS against the NCATS CANVASS Library (AID 1347366); also: nearly all actives have a fitted effect of over 75% in size; also: potency is read from the fitted curve at half-maximal effect
Procedure, shortened: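 CellTiter-Glo luminescence measured viability after 72 h at 37C. KB-3-1 cells were seeded at 500 per well in DMEM/10% FBS.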

[8] = qHTS for ATAD5 Agonist screened against the NCATS CANVASS Library (AID 1347367);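 also: luciferase reporter driven by ATAD5 which rises upon DNA damage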
Procedure, shortened: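 Genotoxicity via ATAD5-luciferase luminescence after 16 h compound exposure (11-point series) at 37C in HEK293T-ATAD5 cells. CellTiter-Fluor viability read precedes the luminescence read; MMS serves as positive control.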

[9] = G06 Cancer Cell Toxicity qHTS against the NCATS CANVASS Library (AID 1347368); also: nearly all actives have a fitted effect of over 60% in size; also: potency is read from the fitted curve at half-maximal effect
Procedure, shortened: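 Viability measured by CellTiterGlo ATP luminescence after 72 hr at 37C, 5% CO2. Canine G06 glioma cells plated at 500/well. Compounds tested as 11-point qHTS titrations.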

[10] = MCF7 Cancer Cell Toxicity qHTS against the NCATS CANVASS Library (AID 1347369); also: potency is read from the fitted curve at half-maximal effect
Procedure, shortened: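 Cytotoxicity was measured as CellTiterGlo luminescence (ATP) after 72 h at 37 °C. The cells were MCF7 at 500 per well, with an 11-point compound concentration series.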

[11] = qHTS for ATAD5 Antagonist screened against the NCATS CANVASS Library (AID 1347370); also: nearly all actives have a fitted effect of over 65% in size; also: potency is read from the fitted curve at half-maximal effect
Procedure, shortened: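 Compounds (11-point) co-dosed with 10 µM 5-FUrd for 16 h at 37 °C onto HEK293T-ATAD5 luciferase reporter cells. Viability measured by CellTiter-Fluor fluorescence, then ATAD5 reporter signal by luminescence.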

[12] = target: Nuclear receptor subfamily 1 group I member 3 (Homo sapiens) (UniProt Q14994); assay: qHTS for Constitutive Androstane Receptor (CAR) Agonist screened against the NCATS CANVASS Library (AID 1347373);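 also: every well also contained 1.5 µM PK11195 alongside the test compound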
Procedure, shortened: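 Agonist mode with 1.5uM PK11195 present: compounds for 24hr on HepG2-hCAR-CYP2B6 cells. CellTiter-Fluor fluorescence (ex 405, em 540 nm) gives viability; ONE-Glo luminescence reports CAR activation.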

[13] = 10-beta competent E. coli microbial cell viability qHTS against the NCATS CANVASS Library (AID 1347376); also: series mostly up to about 46 µM
Procedure, shortened: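 Read-out: BacTiter-Glo ATP luminescence, taken 20 min after reagent addition. Beforehand, 10-beta competent E. coli at 0.2 OD had been incubated overnight at 37C with compounds at 11 concentrations.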

[14] = qHTS for H2AX Agonists against the NCATS CANVASS Library (AID 1347378)
Procedure, shortened: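 Phospho-H2AX (S139) in CHO-K1 lysates measured by HTRF, reported as 665/615 nm emission ratio after 24 hr antibody incubation at room temperature. Cells were first treated with a compound series for 3 hr at 37C (0.76% DMSO final).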

[15] = Inflammasome Signaling qHTS Counterscreen: IL-1-beta AlphaLISA counterscreen against the NCATS CANVASS Library (AID 1347381);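 also: cell-free check with purified IL-1β in medium and no THP-1 cells; series mostly up to about 57 µM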
Procedure, shortened: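 Purified IL-1-beta (4 pg/well) + compound, 11-pt conc. series; acceptor beads 6 ug/mL + biotin-Ab 0.6 nM final, 1 h RT; SA-donor 24 ug/ml final, 30 min dark RT; read ex 680/em 615.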

[16] = qHTS for Activators of p53 Stress Response Pathway screened against the NCATS CANVASS Library (AID 1347388)
Procedure, shortened: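 p53RE-bla HCT-116 cells (4000/well) were plated 5 h at 37C, exposed to compounds for 16 h at 37C over an 11-point concentration series, then loaded with CCF4 for 2 h at room temperature; 460/530 nm emission ratio read.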

[17] = qHTS assay for small molecule disruptors of mitochondrial membrane potential screened against the NCATS CANVASS Library (AID 1347389); also: nearly all actives have a fitted effect of over 60% in size; also: potency is read from the fitted curve at half-maximal effect
Procedure, shortened: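 Mitochondrial membrane potential in HepG2: 1 h compound treatment (11-point concentration series), 30 min m-MPI dye at 37C, then dual fluorescence of J-aggregates (ex 540/em 590) and monomers (ex 490/em 535); lower red/green ratio indicates depolarization.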

[18] = Secretion counterscreen for inhibitors of the SERCaMP assay screened against the NCATS CANVASS Library (AID 1347390);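 also: light from luciferase secreted into medium read as a measure of general secretion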; also: potency is read from the fitted curve at half-maximal effect
Procedure, shortened: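 Counterscreen for secretory-pathway interference: after 4 h attachment, SH-SY5Y-GLuc cells were exposed 20 hours to compounds (final 0.001 - 77 uM), then coelenterazine added and GLuc luminescence recorded; Brefeldin A served as control.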

[19] = Viability qHTS for inhibitors of the SERCaMP assay screened against the NCATS CANVASS Library (AID 1347400); also: nearly all actives have a fitted effect of over 70% in size; also: potency is read from the fitted curve at half-maximal effect
Procedure, shortened: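 CellTiter-Glo luminescence measured cytotoxicity after 48 h at 37C of compound treatment (11-point series). Cells were SH-SY5Y-GLuc SERCaMP MJH297 derivatives, seeded at 1000 per well 4 h beforehand.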

[20] = Redox Reaction Profiling qHTS: Assay Interference Panel against the NCATS CANVASS Library (AID 1347401)
Procedure, shortened: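 Quantitative HTS over an 11-point series was run in HEPES pH 7.3 with 50 mM NaCl, 200 uM DTT and 5 uM resazurin. Initial and 15-min resorufin fluorescence readings were taken.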

Sequence of Nuclear receptor subfamily 1 group I member 3 (Homo sapiens) (Q14994 whole entry, looked up): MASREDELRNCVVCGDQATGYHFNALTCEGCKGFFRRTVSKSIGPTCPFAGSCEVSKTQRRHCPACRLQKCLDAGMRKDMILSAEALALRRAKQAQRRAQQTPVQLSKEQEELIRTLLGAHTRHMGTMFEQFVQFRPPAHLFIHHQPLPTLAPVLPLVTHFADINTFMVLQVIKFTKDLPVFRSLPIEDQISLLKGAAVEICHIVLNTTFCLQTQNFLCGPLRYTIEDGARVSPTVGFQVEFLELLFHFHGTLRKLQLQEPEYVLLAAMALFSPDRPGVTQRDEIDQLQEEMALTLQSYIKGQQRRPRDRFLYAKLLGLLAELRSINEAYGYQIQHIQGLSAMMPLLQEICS

| Structure (SMILES) | Potency [1] | outcome [2] | Potency [3] | Potency [4] | Potency [5] | outcome [6] | Potency [7] | Potency [8] | Potency [9] | Potency [10] | Potency [11] | Potency [12] | outcome [13] | Potency [14] | outcome [15] | Potency [16] | Potency [17] | Potency [18] | Potency [19] | Potency [20] |
| --- | --- | --- | --- | --- | --- | --- | --- | --- | --- | --- | --- | --- | --- | --- | --- | --- | --- | --- | --- | --- |
| C=CC(C)(C)C(=O)[C@@H](C)[C@@H]1CC[C@@](C)(C=C)O1 | inactive | inactive | inactive | inactive | inactive | inactive | inactive | inactive | inactive | inactive | inactive | inactive | inactive | inactive | inactive | inactive | inactive | inactive | inactive | inactive |
| CN1CC[C@@]2([C@@]34CCN(C)[C@@H]3Nc3ccccc34)c3ccccc3N[C@@H]12 | inactive | inactive | inactive | inactive | inactive | inactive | inactive | inactive |  | inactive | inactive | inactive | inactive | inactive | inactive | inactive | inactive | inactive | inactive | inactive |
| C=C(C)C(=O)O[C@H]1C[C@@]2(C)OC(=CC2=O)/C(C)=C\[C@H]2OC(=O)C(=C)[C@H]12 | 1.05 µM (active) | inactive | 2.96 µM (active) | inactive | inactive |  | 3.32 µM (active) | inactive | 2.09 µM (active) | 4.16 µM (active) | 2.95 µM (active) | inactive | inactive |  | inactive | inactive | 18.6 µM (active) | 3.05 µM (active) | 4.8 µM (active) | inactive |
| C/C=C(/CO)C(=O)O[C@@H]1[C@H](O)[C@@H](C(=O)OC)O[C@@H]2C[C@H]3OC(n4cnc5c(N)ncnc54)[C@H](OC)[C@H]3O[C@@]12O (stereo partly specified) | inactive | inactive | inactive | inactive | inactive | inactive | inactive | inactive | inactive | inactive | inactive | inactive | inactive | inactive | inactive | inactive | inactive | inactive | inactive |  |
| CCC(C)=C1OC(=O)[C@H](C)[C@H](O)[C@H](Cc2cccnc2)NC(=O)C(NC(=O)c2ncccc2O)C(C)OC1=O (stereo partly specified) | inactive | inactive | inactive | inactive | inactive | inactive | inactive | inactive | inactive | inactive | inactive | inactive | inactive | inactive | inactive | inactive | inactive | inactive | inactive | inactive |
| C=C[C@@]1(C)CC[C@@H]([C@H](C)C(C)=O)O1 | inactive | inactive | inactive | inactive | inactive | inactive | inactive | inactive | inactive | inactive | inactive | inactive | inactive | inactive | inactive | inactive | inactive |  | inactive | inactive |
| C[C@@]1(CCC(=O)Nc2c(O)ccc(C(=O)O)c2O)C(=O)C=C[C@]23C[C@H]4C[C@H](O[C@@]4(C)C2)C31 (stereo partly specified) | inactive | inactive | inactive | inactive | inactive | inactive | inactive | inactive | inactive | inactive | inactive | inactive | inactive | inactive | inactive | inactive | inactive | inactive | inactive | inactive |
| COc1ccc(-c2oc3cc(OC)cc(OC)c3c(=O)c2O)cc1 | 18.7 µM (active) | inactive | inactive | inactive | inactive | inactive | inactive | inactive | 9.35 µM (active) | inactive |  | inactive | inactive | inactive | inactive | inactive | inactive |  |  | inactive |
| COC(=O)[C@]1([C@H]2CCC(=O)O2)CC(=O)c2c(O)cc(C)cc2O1 | inactive | inactive | inactive | inactive | inactive | inactive | inactive | inactive | inactive | inactive | inactive | inactive | inactive | inactive | inactive | inactive | inactive | inactive | inactive | inactive |
| COc1c(O)cc(O)c2c(=O)cc(-c3ccccc3)oc12 | inactive | inactive | inactive | inactive | inactive | inactive |  | inactive | inactive | inactive | inactive | inactive | inactive | inactive | inactive |  |  | inactive | inactive | inactive |
| [C-]#[N+][C@@]12C(=O)[C@@H]3[C@@H](O[C@@]4(C(=O)N(C)c5cccc1c54)C3(C)C)C(=O)[C@@]2(C)C=C | inactive | inactive | inactive | inactive | inactive | inactive | inactive | inactive | inactive | inactive | inactive | inactive | inactive | inactive | inactive | inactive |  | inactive | inactive | inactive |
| CC[C@@H]1C[C@@]2(CC)OC(=O)[C@@]3(CC)[C@H](CC)[C@@H]1[C@@H]23 | inactive | inactive | inactive | inactive | inactive | inactive | inactive | inactive | inactive |  | inactive | inactive | inactive | inactive | inactive | inactive | inactive |  | 6.04 µM (active) | inactive |

Source: PubChem BioAssay (NCATS)
